Source: PubChem BioAssay AID1851 (National Center for Advancing Translational Sciences (NCATS), 2009)
Several values for one entry are separate records, joined by “and”; a condition that tells them apart may be missing. Equal entries are not always repeated. The whole screen tested about 16,000 compounds, of which about 4,000 (25%) were called active. About 26% were inconclusive and are not listed. A selection follows. Values without a mark were called inactive. Calls follow the shape of the dose curve; as a rule, active = well fitted curve in the direction sought with a large enough effect; inconclusive = small, poorly fitted or top-dose-only effect, or effect the other way; inactive = no such curve, though single readings can be large or run the other way.

target: Cytochrome P450 2C9 (Homo sapiens) (UniProt P11712); assay: Cytochrome panel assay with activity outcomes; conditions: recombinant CYP, pro-luciferin dealkylation, luminescence, p450-cyp2c9; series mostly up to 57.1 µM
% is scaled to controls: 0 for no effect and ±100 for the full control effect.

Sequence of Cytochrome P450 2C9 (Homo sapiens) (P11712 whole entry, looked up): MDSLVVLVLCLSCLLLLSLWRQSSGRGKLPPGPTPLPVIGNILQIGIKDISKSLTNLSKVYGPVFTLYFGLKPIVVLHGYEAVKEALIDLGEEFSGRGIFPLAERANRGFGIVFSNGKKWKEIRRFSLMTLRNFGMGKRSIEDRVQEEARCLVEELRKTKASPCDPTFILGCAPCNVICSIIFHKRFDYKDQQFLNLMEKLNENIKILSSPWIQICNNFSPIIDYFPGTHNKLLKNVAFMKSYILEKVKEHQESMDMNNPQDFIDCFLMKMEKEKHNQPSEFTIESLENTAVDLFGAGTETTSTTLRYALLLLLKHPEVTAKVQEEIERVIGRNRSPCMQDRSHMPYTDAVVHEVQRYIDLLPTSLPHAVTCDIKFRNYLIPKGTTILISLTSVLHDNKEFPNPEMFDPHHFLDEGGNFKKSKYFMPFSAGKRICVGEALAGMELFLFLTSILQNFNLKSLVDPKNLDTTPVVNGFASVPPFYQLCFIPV

**Q.** `CCCSc1nc(SCC(=O)NCc2ccccc2)c2c3c(sc2n1)COC(C)(CC)C3` (stereo not drawn) was tested. Which AC50 did it give?
**A.** Its AC50 is 3.98 µM (active).

**Q.** With `C#CCCCO/N=C1/C[C@@H](O)[C@@H](O)[C@@H]2[C@@H]3C(=O)N(Cc4ccccc4)C(=O)[C@H]3CC[C@@H]12` as the compound, how does the activity, negative = inhibition read?
**A.** The activity, negative = inhibition was -2.53% [at 11.4 µM].

**Q.** For `O=C1c2ccccc2CCC12N=NCC2c1ccc(Cl)cc1` (stereo not drawn), which AC50 is on record?
**A.** The AC50 was 14.1 µM (active).

**Q.** `CN(C)c1ncc2nc(-c3ccc(F)cc3)c(=O)n(C)c2n1` was tested. Which AC50 did it give?
**A.** The AC50 was “inactive”.

**Q.** For `N#Cc1cccc(-c2nc(NCc3ccccc3)c3ccccc3n2)c1`, which activity, negative = inhibition is on record?
**A.** The activity, negative = inhibition was -29.7% [at 2.29 µM].

**Q.** For `O=c1c(-c2cccs2)nc2cnc(Oc3ccccc3)nc2n1C1CC1`, which AC50 is on record?
**A.** Its AC50 is 3.16 µM (active).

**Q.** For `CCc1c2c(nc3ccc(OC)cc13)COC2`, which AC50 is on record?
**A.** Its AC50 is “inactive”.

**Q.** How did the AC50 turn out when `Cc1ccc(C)c(S(=O)(=O)NC(CC(C)C)C(=O)O)c1` (stereo not drawn) was run?
**A.** The AC50 was “inactive”.

**Q.** For `Cc1c(Cl)cccc1NC(=O)CC1NCCNC1=O` (stereo not drawn), which AC50 is on record?
**A.** The AC50 was “inactive”.

**Q.** How did the AC50 turn out when `COc1cc(OC)c(OC)cc1C=NCC1(c2ccccc2)CCCC1` was run?
**A.** The AC50 was “inactive”.

**Q.** For `C[C@@]12C(=O)OC(=O)[C@@]1(C)[C@@H]1CC[C@@H]2O1`, which AC50 is on record?
**A.** The AC50 was “inactive”.

**Q.** How did the AC50 turn out when `CC(C)C(=O)Nc1ccc(NC(=O)c2cccnc2)cn1` was run?
**A.** The AC50 was “inactive”.

**Q.** How did the AC50 turn out when `CCNc1ccc(Br)cc(C(=O)/C=C/c2ccc3c(c2)OCO3)c1=O` was run?
**A.** The AC50 was 11.2 µM (active).

**Q.** How did the activity, negative = inhibition turn out when `CNc1ccnc(-c2ccccc2CN(C)C)n1` was run?
**A.** The activity, negative = inhibition was 0.444% [at 2.29 µM].

**Q.** For `COC(=O)[C@@]1(Cc2ccc(F)cc2)[C@H]2c3cc(C(=O)N4CCCC4)n(Cc4ccccn4)c3C[C@H]2CN1C(=O)c1ccccc1`, which AC50 is on record?
**A.** Its AC50 is 2 µM (active).

**Q.** How did the AC50 turn out when `CCOC(=O)c1ccccc1NC(=O)CSc1cccc[n+]1[O-]` was run?
**A.** Its AC50 is “inactive”.

**Q.** For `N=C(N)N1CCc2ccccc2C1`, which activity, negative = inhibition is on record?
**A.** The activity, negative = inhibition was -9.55% [at 25.6 µM].

**Q.** For `CC(C)NC[C@@H](O)COc1cccc2ccccc12`, which AC50 is on record?
**A.** The AC50 was “inactive”.

**Q.** Which activity, negative = inhibition does the source give for `Cc1cc(N=Cc2c(CO)cnc(C)c2O)c(N=Cc2c(CO)cnc(C)c2O)cc1C.[Zn]` here?
**A.** The activity, negative = inhibition was -15.6% [at 11.4 µM].

**Q.** How did the AC50 turn out when `COc1ccc2nc(N3C(=O)CC(Cc4ccc(Cl)cc4)C3=O)sc2c1` (stereo not drawn) was run?
**A.** Its AC50 is 12.6 µM (active).

**Q.** With `Cc1cc(C(C)(C)C)c(O)c(C)c1CC1=NCCN1` as the compound, how does the AC50 read?
**A.** Its AC50 is “inactive”.

**Q.** Which AC50 does the source give for `CN[C@@H]1[C@H](O[C@@H]2O[C@H](CO)[C@@H](N)[C@H](O)[C@@H]2O)O[C@H]2C[C@@H](N)[C@@H](O[C@H]3[C@@H](O)[C@H](O)[C@H](N)C[C@@H]3N)O[C@H]2[C@H]1O` here?
**A.** The AC50 was “inactive”.

**Q.** Which AC50 does the source give for `COc1ccc(-c2cc(C(F)(F)F)n3nc(C(=O)N4CCCCC4)cc3n2)cc1` here?
**A.** The AC50 was 25.1 µM (active).

**Q.** For `O=C(O)CSc1ccn(Cc2ccccc2)c1`, which activity, negative = inhibition is on record?
**A.** The activity, negative = inhibition was -1.85% [at 11.4 µM].

**Q.** For `CC(=O)OCCCN1c2ccccc2Nc2nnc(-c3ccccc3)cc21`, which AC50 is on record?
**A.** Its AC50 is 1.78 µM (active).

**Q.** With `COCCn1c(=O)c(C)nc2cnc(N3CCNCC3)nc21` as the compound, how does the AC50 read?
**A.** Its AC50 is “inactive”.

**Q.** Which AC50 does the source give for `O=C(OCc1ccc(Cl)cc1Cl)c1cccnc1Cl` here?
**A.** The AC50 was 17.8 µM (active).

**Q.** Which AC50 does the source give for `CCCCCN(CCCCC)C(=O)[C@H](CCC(=O)O)NC(=O)c1ccc(Cl)c(Cl)c1` here?
**A.** The AC50 was 3.98 µM (active) and 1 µM (active).

**Q.** `Cc1cc([N+](=O)[O-])nn1CC(=O)NNC(=S)Nc1ccc(F)cc1` was tested. Which AC50 did it give?
**A.** The AC50 was “inactive”.

**Q.** Which AC50 does the source give for `O=C(NCCCN1CCN(C2CCCCC2)CC1)Nc1ccccc1C(F)(F)F` here?
**A.** The AC50 was “inactive”.

**Q.** Which AC50 does the source give for `CCOC(=O)c1nn(-c2ccccc2)c(-c2ccccc2)c1C(=O)c1ccccc1` here?
**A.** The AC50 was 10 µM (active).

**Q.** Which AC50 does the source give for `CSC1=N/C(=C\c2ccc3c(c2)OCO3)C(=O)S1` here?
**A.** Its AC50 is “inactive”.

**Q.** With `O=C(c1cc(C(F)(F)F)cc(C(F)(F)F)c1)N1CCC2(CC1)CN(Cc1ccccc1)C2` as the compound, how does the AC50 read?
**A.** Its AC50 is “inactive”.

**Q.** How did the AC50 turn out when `CCCc1[nH]nc2c1C(c1ccncc1)C(C#N)=C(N)O2` (stereo not drawn) was run?
**A.** Its AC50 is 2.51 µM (active).

**Q.** With `Cc1ccc(C)c(-n2c(Cc3cc(=O)[nH]c(=O)[nH]3)nnc2SCC(=O)NCC2CCCO2)c1` (stereo not drawn) as the compound, how does the AC50 read?
**A.** The AC50 was “inactive”.

**Q.** Which AC50 does the source give for `O=C(c1cnccn1)N1CCC[C@@]2(CCN(c3ncccn3)C2)C1` here?
**A.** The AC50 was “inactive”.

**Q.** Which AC50 does the source give for `C[N+]1(C)CCc2cc3c(cc2[C@@H]1[C@@H]1C(=O)Oc2c1ccc1c2OCO1)OCO3` here?
**A.** The AC50 was “inactive”.

**Q.** `Cc1ccc(CS(=O)(=O)CCC(=O)NCCCN2CCCC2)cc1` was tested. Which AC50 did it give?
**A.** The AC50 was “inactive”.

**Q.** With `CCCC(O)(CCC)C(=O)NN1CCCCC1` as the compound, how does the AC50 read?
**A.** The AC50 was “inactive”.

**Q.** For `O=C(c1ccncc1)N1CCC2(CC1)CCN(c1ccccc1)CC2`, which AC50 is on record?
**A.** The AC50 was 10 µM (active).

**Q.** Which AC50 does the source give for `O=S(=O)(O)C1CCNCC1` here?
**A.** The AC50 was “inactive”.

**Q.** Which AC50 does the source give for `Cc1ccc(C(=O)NNC(=O)c2cc3cc4ccccc4nc3s2)cc1` here?
**A.** The AC50 was “inactive”.

**Q.** For `CC(C)(C)C(=O)N(CCN(C(=O)C(C)(C)C)c1ccccc1)c1ccccc1`, which AC50 is on record?
**A.** Its AC50 is 15.8 µM (active).

**Q.** `COc1ccc(C(=O)Nc2ccc(C(=O)OCC(=O)c3ccccc3)cc2)cc1` was tested. Which AC50 did it give?
**A.** Its AC50 is “inactive”.

**Q.** `CC(Oc1ccc(O)cc1)(P(=O)(O)O)P(=O)(O)O` was tested. Which AC50 did it give?
**A.** The AC50 was “inactive”.

**Q.** How did the activity, negative = inhibition turn out when `Nc1ccccc1C(=O)/C=C\c1ccc2c(c1)OCO2` was run?
**A.** Its activity, negative = inhibition is -29.2% [at 11.4 µM].

**Q.** `CCOC(=O)c1sc(=N)n(-c2ccc(OC)cc2)c1C` was tested. Which AC50 did it give?
**A.** Its AC50 is 3.16 µM (active).

**Q.** How did the AC50 turn out when `O=c1[nH]c(SCc2c(Cl)c(Cl)c(Cl)c(Cl)c2Cl)nc(=S)[nH]1` was run?
**A.** Its AC50 is 1.26 µM (active).

**Q.** `O=C(O)COc1ccc(OCCNC[C@@H](O)COc2ccccc2)cc1` was tested. Which AC50 did it give?
**A.** Its AC50 is “inactive”.

**Q.** For `Cc1ccc(COc2ccc(Br)cc2/C=N/O)cc1`, which AC50 is on record?
**A.** The AC50 was 2.82 µM (active).

**Q.** How did the AC50 turn out when `CCC(C)Nc1nc(OCC(F)(F)F)nc(OCC(F)(F)F)n1` (stereo not drawn) was run?
**A.** Its AC50 is “inactive”.

**Q.** Which AC50 does the source give for `CCOC(=O)c1cc2sc(C)cc2n1CCCN1C(=O)c2ccccc2C1=O` here?
**A.** The AC50 was 3.55 µM (active).

**Q.** For `O=C(NC1CCCCCC1)c1cccs1`, which AC50 is on record?
**A.** Its AC50 is “inactive”.

**Q.** How did the AC50 turn out when `C[C@@H](C(=O)NCc1nc2ccccc2[nH]1)[C@@H]1C[C@@]1(C)[C@@H](NC(=O)OCc1ccccc1)c1ccccc1` was run?
**A.** Its AC50 is 10 µM (active).

**Q.** How did the AC50 turn out when `CCCCc1n[nH]c2c1/C(=N/O)CC(c1ccccc1)C2` (stereo not drawn) was run?
**A.** The AC50 was 2 µM (active).

**Q.** How did the activity, negative = inhibition turn out when `CS(=O)(=O)Nc1cccc(-c2cncnc2-n2ccnc2)c1` was run?
**A.** The activity, negative = inhibition was 10.1% [at 2.29 µM].

**Q.** `O=C1O[C@@H]([C@H](O)[C@H](O)[C@H](O)CO)[C@@H](O)[C@@H]1O` was tested. Which activity, negative = inhibition did it give?
**A.** The activity, negative = inhibition was -8.59% [at 11.4 µM].

**Q.** `CCCCCn1c(=O)c(C(=O)c2ccccc2)nc2ccccc21` was tested. Which AC50 did it give?
**A.** Its AC50 is 14.1 µM (active).

**Q.** Which AC50 does the source give for `Cc1c2cccc(Sc3ccccc3)c2c2c3c(cccc13)[S+](c1ccccc1)C2` (stereo not drawn) here?
**A.** The AC50 was 2.51 µM (active).

**Q.** `COc1ccc2[nH]cc(CCNc3ncncc3-c3ccccc3OC)c2c1` was tested. Which AC50 did it give?
**A.** Its AC50 is 0.251 µM (active).

**Q.** With `COC(=O)CNC(=O)/C=C/c1ccc(OC)cc1` as the compound, how does the AC50 read?
**A.** Its AC50 is “inactive”.

**Q.** With `Cc1ccc(C)c(C(=O)CN2C3=NCCCN3c3ccccc32)c1` as the compound, how does the AC50 read?
**A.** The AC50 was “inactive”.

**Q.** How did the AC50 turn out when `COc1ccc(-n2c(=O)c(-c3cccs3)nc3cnc(N4CCN(C)CC4)nc32)cc1` was run?
**A.** Its AC50 is “inactive”.
